# According to the supplement of paper PMC11732987, “Enantioselective OTUD7B fragment discovery through chemoproteomics screening and high-throughput optimisation” (Communications Chemistry, 2025):
# A number with no mark means an inactive call.
# Columns and labels:
# Experiment in all cases: log2 ratio of Biotin-Ahx-Ub-VS probe labelling (fragment/DMSO); higher = less target engagement (more negative = stronger competition), active = hit call of the paper (q ≤ 0.05, log2 ratio ≤ -1)
# Details in all cases: compound concentration: 200 uM; treatment time: 3 h
# [1] = molecular target: T1, OTUD6B (UniProt Q8N6M0)
# T1 sequence (whole entry): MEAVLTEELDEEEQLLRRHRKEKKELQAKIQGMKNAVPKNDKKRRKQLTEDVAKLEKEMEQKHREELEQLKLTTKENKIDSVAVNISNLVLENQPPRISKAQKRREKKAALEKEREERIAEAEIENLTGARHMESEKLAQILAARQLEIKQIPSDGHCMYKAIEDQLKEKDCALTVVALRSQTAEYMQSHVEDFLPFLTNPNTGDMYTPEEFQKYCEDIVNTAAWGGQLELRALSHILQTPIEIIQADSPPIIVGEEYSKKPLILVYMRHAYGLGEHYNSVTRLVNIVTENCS
# Method in brief: (§1)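 Average log2 ratios of fragment over vehicle were obtained by unpaired t-test from global-median-normalised Spectronaut label-free quantities. Proteins with ≥2 unique peptides were included. HEK293T lysate (495 µg per sample) was treated in triplicate with fragment at 200 µM or vehicle for 3 h, then with Biotin-Ahx-Ub-VS at 0.5 µM final for 1 h, and labelled DUBs were NeutrAvidin-enriched and run by diaPASEF LC-MS/MS.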
# [2] = molecular target: T2, OTUD7B (UniProt Q6GQQ9)
# T2 sequence (whole entry): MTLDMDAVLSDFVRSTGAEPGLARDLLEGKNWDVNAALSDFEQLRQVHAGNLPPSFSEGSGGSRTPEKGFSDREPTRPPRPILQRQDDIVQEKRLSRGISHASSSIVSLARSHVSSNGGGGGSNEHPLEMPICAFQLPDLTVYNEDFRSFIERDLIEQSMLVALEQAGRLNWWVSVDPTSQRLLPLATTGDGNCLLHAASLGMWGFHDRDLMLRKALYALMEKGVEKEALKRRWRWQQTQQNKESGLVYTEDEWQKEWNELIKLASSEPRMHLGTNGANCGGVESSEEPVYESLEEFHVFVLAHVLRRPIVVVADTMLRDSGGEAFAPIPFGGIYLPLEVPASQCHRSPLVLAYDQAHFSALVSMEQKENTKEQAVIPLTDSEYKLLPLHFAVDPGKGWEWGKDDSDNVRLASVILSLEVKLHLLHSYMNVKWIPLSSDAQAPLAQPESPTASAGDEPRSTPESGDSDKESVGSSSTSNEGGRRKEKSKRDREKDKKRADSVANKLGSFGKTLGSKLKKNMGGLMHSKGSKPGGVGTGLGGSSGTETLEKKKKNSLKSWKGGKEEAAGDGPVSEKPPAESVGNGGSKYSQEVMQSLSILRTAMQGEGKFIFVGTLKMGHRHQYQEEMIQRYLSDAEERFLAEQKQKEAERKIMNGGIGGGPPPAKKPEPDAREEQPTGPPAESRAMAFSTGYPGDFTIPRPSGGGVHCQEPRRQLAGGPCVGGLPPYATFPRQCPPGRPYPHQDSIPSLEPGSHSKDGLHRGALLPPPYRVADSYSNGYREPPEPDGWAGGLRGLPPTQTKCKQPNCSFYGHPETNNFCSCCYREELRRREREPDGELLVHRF
# Method in brief: as §1
# [3] = molecular target: PRPF8 (UniProt Q6P2Q9)
# Method in brief: as §1
# [4] = molecular target: T3, PSMD7 (UniProt P51665)
# T3 sequence (whole entry): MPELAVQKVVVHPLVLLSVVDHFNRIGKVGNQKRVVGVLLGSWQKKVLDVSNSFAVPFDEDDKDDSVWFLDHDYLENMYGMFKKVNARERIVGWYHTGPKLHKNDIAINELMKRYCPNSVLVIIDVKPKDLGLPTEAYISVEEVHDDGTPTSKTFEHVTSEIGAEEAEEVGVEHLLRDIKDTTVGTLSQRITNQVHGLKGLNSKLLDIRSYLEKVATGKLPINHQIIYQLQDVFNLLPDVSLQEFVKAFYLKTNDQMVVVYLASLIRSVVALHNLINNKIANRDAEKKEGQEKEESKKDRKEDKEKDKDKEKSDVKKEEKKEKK
# Method in brief: as §1
# [5] = molecular target: UCHL1 (UniProt P09936)
# Method in brief: as §1
# [6] = molecular target: T4, UCHL3 (UniProt P15374)
# T4 sequence (whole entry): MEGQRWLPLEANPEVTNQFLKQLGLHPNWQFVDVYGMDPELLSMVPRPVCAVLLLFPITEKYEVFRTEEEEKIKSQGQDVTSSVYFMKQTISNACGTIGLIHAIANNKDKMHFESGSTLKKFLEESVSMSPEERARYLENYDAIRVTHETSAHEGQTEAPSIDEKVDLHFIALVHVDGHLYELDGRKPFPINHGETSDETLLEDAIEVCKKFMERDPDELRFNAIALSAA
# Method in brief: as §1
# [7] = molecular target: T5, UCHL5 (UniProt Q9Y5K5)
# T5 sequence (whole entry): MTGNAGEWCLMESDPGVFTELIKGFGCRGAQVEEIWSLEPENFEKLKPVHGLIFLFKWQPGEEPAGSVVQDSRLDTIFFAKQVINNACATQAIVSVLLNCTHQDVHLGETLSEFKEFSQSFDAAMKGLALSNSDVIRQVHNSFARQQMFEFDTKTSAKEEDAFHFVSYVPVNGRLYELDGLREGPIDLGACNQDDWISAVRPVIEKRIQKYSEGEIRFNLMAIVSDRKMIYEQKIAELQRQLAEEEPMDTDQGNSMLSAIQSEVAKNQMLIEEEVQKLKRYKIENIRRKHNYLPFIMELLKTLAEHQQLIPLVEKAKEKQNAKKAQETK
# Method in brief: as §1
# [8] = molecular target: USP10 (UniProt Q14694)
# Method in brief: as §1
# [9] = molecular target: T6, USP15 (UniProt Q9Y4E8)
# T6 sequence (whole entry): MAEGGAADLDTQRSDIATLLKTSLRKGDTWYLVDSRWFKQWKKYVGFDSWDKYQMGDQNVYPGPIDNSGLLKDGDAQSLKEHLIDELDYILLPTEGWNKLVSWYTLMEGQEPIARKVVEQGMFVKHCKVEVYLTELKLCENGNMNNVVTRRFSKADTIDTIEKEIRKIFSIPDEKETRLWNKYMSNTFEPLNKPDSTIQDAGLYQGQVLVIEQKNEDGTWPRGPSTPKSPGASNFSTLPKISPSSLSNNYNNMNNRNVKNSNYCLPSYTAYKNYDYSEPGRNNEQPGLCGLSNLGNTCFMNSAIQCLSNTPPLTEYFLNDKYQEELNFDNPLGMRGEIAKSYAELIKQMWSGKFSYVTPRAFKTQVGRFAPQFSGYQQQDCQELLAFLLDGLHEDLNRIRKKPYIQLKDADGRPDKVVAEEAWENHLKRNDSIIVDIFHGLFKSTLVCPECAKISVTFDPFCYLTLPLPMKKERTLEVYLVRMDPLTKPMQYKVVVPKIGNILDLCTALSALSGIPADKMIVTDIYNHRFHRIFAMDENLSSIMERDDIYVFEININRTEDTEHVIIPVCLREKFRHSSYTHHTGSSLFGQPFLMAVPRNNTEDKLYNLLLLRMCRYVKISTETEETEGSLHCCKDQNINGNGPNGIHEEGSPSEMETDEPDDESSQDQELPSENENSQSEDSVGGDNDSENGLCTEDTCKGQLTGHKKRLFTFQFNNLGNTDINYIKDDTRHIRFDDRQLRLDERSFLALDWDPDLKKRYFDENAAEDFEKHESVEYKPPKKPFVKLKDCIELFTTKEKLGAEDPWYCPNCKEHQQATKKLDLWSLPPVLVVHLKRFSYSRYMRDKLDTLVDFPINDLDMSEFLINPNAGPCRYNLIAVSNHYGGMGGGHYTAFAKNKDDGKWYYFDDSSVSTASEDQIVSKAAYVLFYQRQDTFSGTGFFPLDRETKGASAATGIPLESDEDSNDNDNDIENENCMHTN
# Method in brief: as §1
# [10] = molecular target: USP16 (UniProt Q9Y5T5)
# Method in brief: as §1
# Sequence of UCHL1 (P09936 whole entry, looked up): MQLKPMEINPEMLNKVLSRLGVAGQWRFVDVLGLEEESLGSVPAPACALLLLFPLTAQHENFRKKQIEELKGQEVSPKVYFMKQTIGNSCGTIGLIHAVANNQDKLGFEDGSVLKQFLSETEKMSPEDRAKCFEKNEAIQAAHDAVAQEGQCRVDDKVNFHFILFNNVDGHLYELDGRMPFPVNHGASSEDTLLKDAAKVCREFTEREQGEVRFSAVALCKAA
# Sequence of USP16 (Q9Y5T5 whole entry, looked up): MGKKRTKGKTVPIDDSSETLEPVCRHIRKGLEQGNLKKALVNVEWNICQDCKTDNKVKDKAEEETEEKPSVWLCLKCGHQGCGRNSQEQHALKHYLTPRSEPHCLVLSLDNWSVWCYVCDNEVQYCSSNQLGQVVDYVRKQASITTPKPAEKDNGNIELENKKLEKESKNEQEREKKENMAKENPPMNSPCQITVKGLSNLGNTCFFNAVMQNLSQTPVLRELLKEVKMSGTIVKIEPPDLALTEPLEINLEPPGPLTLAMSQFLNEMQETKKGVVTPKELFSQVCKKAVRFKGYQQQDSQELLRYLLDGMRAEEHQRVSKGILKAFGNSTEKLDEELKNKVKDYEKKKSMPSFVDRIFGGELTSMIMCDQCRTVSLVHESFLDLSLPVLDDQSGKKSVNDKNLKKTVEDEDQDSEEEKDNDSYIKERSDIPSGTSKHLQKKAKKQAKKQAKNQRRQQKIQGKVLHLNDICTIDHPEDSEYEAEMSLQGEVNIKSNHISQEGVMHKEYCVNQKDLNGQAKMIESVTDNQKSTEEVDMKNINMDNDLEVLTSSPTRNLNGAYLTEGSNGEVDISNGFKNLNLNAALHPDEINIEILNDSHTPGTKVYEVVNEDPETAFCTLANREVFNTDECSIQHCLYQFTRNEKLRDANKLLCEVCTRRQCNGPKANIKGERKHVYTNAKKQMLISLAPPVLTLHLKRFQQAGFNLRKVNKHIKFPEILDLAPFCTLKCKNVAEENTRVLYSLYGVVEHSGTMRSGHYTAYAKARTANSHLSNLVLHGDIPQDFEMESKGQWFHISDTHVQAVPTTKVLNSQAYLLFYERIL
# Sequence of USP10 (Q14694 whole entry): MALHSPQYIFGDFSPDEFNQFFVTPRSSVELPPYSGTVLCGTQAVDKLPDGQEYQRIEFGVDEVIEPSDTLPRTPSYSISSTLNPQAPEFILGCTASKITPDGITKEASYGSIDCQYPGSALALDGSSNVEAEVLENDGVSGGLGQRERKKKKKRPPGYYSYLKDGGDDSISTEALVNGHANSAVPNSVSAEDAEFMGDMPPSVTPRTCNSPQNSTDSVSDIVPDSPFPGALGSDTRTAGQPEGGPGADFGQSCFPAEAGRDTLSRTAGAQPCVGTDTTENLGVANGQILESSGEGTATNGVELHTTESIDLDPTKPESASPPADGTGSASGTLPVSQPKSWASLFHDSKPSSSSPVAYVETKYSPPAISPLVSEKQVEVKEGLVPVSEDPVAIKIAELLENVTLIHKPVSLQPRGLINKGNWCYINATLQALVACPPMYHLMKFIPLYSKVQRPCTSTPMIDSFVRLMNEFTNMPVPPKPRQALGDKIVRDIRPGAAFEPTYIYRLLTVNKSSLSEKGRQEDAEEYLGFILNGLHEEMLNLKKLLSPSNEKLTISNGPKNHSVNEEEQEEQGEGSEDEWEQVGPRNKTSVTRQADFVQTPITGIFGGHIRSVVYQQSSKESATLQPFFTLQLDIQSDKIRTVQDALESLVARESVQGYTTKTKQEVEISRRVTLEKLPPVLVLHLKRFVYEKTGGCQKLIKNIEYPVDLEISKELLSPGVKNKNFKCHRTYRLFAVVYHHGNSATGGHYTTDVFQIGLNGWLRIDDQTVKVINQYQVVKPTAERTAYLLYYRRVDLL
smiles,measurement,setting,value
O=C(CCl)N1CCc2[nH]c3ccccc3c2C1,log2 ratio of Biotin-Ahx-Ub-VS probe labelling,[1],-0.206
same,log2 ratio of Biotin-Ahx-Ub-VS probe labelling,[2],-1.05 (active)
same,log2 ratio of Biotin-Ahx-Ub-VS probe labelling,[3],-0.175
same,log2 ratio of Biotin-Ahx-Ub-VS probe labelling,[4],-0.319
same,log2 ratio of Biotin-Ahx-Ub-VS probe labelling,[5],-1.24 (active)
same,log2 ratio of Biotin-Ahx-Ub-VS probe labelling,[6],-0.675
same,log2 ratio of Biotin-Ahx-Ub-VS probe labelling,[7],-0.893
same,log2 ratio of Biotin-Ahx-Ub-VS probe labelling,[8],-0.119
same,log2 ratio of Biotin-Ahx-Ub-VS probe labelling,[9],-1.46 (active)
same,log2 ratio of Biotin-Ahx-Ub-VS probe labelling,[10],0.191
